Test results as given in PubChem BioAssay (Tox21).
Values without a mark were called inactive. Records with an inconclusive call do not appear. Where a call stands in place of a potency, no number is given. Calls of active or inactive are those of the source. Unless noted, calls follow the shape of the dose curve; as a rule, active = well fitted curve in the direction sought with a large enough effect in the repeat runs; inconclusive = weak or mixed curves; inactive = no such curve, though single readings can be large; an effect the other way counts as inactive or inconclusive.

Legend:
[1] = qHTS assay to identify small molecule antagonists of the sonic hedgehog signaling (Shh) pathway (AID 1259369; calls by dose curve; also: nearly all actives have a fitted effect of over 45% in size; also: potency is read from the fitted curve at half-maximal effect)
Method in brief: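 Screening used 3T3Gli1-Luc cells at 2,000 per well, compounds delivered in DMSO, and conditioned medium as agonist stimulus; plates incubated 24hr at 37 C and 5% CO2 before a 30min luciferase step.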

[2] = qHTS assay to identify small molecule agonists of the androgen receptor (AR) signaling pathway in the presence of an antagonist - cell viability counter screen (AID 1259379); also: nearly all actives have a fitted effect of over 25% in size; also: potency is read from the fitted curve at half-maximal effect
Method in brief: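 In MDA-kb2 cells (human breast carcinoma, MMTV-luciferase), compounds at 15 concentrations plus 3.0uM nilutamide; 16 hr, 37C, 0% CO2; CellTiter-Fluor fluorescence read for viability.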

[3] = qHTS assay to identify small molecule antagonists of the estrogen receptor beta (ER-beta) signaling pathway - cell viability counter screen (AID 1259382); also: nearly all actives have a fitted effect of over 55% in size; also: potency is read from the fitted curve at half-maximal effect
Method in brief: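 Tox21 10K library tested in qHTS format on ER-beta-bla HEK293T cells stimulated with 1nM E2; 16 hr treatment at 37C. Same-well CellTiter-Glo luminescence served as the cell viability measure.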

[4] = qHTS assay to identify small molecule agonists or antagonists of the thyroid stimulating hormone receptor (TSHR) signaling pathway - wild type cell line counter screen (AID 1259384; calls by dose curve)
Method in brief: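 Counter screen in untransfected Hek293: compounds (15-point titration, triplicate) plus phosphodiesterase inhibitor Ro20-1724 added after 18 h plating; 30 min RT. Intracellular cAMP via competitive d2/cryptate immunoassay, 1 h incubation.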

[5] = biological target: Thyrotropin receptor (Homo sapiens) (UniProt P16473); test: qHTS assay to identify small molecule antagonists of the thyroid stimulating hormone receptor (TSHR) signaling pathway (AID 1259385; calls by dose curve; also: nearly all actives have a fitted effect of over 20% in size; also: potency is read from the fitted curve at half-maximal effect)
Sequence of Thyrotropin receptor (Homo sapiens) (P16473 whole entry, looked up): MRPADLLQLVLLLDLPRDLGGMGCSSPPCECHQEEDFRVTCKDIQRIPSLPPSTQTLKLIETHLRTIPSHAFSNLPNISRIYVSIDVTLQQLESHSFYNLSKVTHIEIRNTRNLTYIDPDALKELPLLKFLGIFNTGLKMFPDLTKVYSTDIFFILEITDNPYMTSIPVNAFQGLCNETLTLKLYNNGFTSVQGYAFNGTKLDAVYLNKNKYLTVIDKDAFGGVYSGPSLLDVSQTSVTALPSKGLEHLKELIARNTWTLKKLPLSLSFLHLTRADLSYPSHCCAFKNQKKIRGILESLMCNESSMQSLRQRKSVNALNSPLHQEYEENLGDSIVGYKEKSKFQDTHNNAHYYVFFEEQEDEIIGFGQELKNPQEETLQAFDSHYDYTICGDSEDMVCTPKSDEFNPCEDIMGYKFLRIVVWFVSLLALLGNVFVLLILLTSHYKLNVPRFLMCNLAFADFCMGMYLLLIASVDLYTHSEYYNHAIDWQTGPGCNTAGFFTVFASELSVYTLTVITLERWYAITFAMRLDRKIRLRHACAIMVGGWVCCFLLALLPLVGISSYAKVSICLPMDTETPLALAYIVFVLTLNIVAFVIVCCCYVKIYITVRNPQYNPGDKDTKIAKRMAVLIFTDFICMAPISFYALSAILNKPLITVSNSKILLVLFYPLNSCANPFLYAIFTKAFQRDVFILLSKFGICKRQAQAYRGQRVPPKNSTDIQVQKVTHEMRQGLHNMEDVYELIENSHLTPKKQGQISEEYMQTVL
Method in brief: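 Antagonist mode: compound-treated TSHR-expressing HEK293 cells were stimulated with 1.5 ng/mL TSH (final) in presence of Ro20-1724 for 30 min at RT. HTRF cAMP detection after 1 h; each compound tested at 15 concentrations, triplicate.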

[6] = biological target: Progesterone receptor (Homo sapiens) (UniProt P06401); test: qHTS assay to identify small molecule agonists of the progesterone receptor (PR) signaling pathway (AID 1346784; calls by dose curve; also: nearly all actives have a fitted effect of over 30% in size)
Sequence of Progesterone receptor (Homo sapiens) (P06401 whole entry, looked up): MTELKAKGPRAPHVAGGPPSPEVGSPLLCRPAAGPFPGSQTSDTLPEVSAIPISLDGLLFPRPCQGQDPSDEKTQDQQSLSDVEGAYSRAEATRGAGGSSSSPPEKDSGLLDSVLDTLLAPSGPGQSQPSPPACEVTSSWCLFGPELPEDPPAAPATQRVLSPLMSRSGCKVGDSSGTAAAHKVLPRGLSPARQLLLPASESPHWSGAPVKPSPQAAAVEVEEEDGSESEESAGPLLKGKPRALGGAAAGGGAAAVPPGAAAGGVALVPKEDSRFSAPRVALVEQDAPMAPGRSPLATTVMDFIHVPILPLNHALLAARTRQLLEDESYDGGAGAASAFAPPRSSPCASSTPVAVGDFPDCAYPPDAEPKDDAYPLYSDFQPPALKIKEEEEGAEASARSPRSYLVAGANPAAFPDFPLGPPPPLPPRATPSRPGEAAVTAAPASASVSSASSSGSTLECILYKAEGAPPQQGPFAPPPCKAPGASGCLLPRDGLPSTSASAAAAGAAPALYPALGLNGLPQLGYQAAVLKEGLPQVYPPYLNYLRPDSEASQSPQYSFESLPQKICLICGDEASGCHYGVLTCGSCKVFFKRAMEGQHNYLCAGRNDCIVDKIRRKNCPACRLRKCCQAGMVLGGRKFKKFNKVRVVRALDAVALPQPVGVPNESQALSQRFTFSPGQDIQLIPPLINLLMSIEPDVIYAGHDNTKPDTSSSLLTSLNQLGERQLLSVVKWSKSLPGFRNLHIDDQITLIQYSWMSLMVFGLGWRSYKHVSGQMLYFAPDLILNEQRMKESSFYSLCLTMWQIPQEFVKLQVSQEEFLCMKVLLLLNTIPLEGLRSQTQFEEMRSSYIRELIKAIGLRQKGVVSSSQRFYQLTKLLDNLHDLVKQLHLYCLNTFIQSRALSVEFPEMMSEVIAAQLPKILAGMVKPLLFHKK
Method in brief: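 The screen uses PR-UAS-bla HEK 293T cells in charcoal-stripped serum (2%). Compounds are applied for 16 hr at 37C after a 6 hr pre-incubation, and reporter activity is detected with a FRET beta-lactamase substrate after 2 hr at room temperature.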

[7] = biological target: Progesterone receptor (Homo sapiens) (UniProt P06401); test: qHTS assay to identify small molecule antagonists of the progesterone receptor (PR) signaling pathway (AID 1346795; active = well fitted inhibition curve with a large enough effect in the signal ratio in the repeat runs, not every such curve was filed as active; the % refers to the signal ratio; also: potency is read from the fitted curve at half-maximal effect)
Method in brief: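 After 6 hr plating at 37C in 2% stripped-serum medium, PR-UAS-bla HEK293T cells got compounds, then 1 nM R5020. Sixteen hours later, LiveBLAzer substrate was applied for 2 hr at room temperature and fluorescence was recorded.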

[8] = qHTS assay to identify small molecule antagonists of the progesterone receptor (PR) signaling pathway - cell viability counter screen (AID 1346798); also: series mostly up to about 92 µM; nearly all actives have a fitted effect of over 50% in size
Method in brief: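 Viability was determined by ATP-based luminescence (CellTiter-Glo) in PR-UAS-bla HEK293T cells cultured in 2% charcoal-stripped serum and incubated 16 hr with compounds under R5020 stimulation.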

[9] = qHTS assay to identify small molecule agonists of the progesterone receptor (PR) signaling pathway - cell viability counter screen (AID 1346799; calls by dose curve; also: nearly all actives have a fitted effect of over 45% in size; also: potency is read from the fitted curve at half-maximal effect)
Method in brief: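 Viability was scored by ATP luminescence (CellTiter-Glo, 30 min, room temperature) in the same wells used for the reporter readout, after 16 hr compound exposure of PR-UAS-bla HEK293T cells.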

[10] = qHTS assay to identify small molecule antagonists of the TGF-beta/Smad signaling pathway - cell viability counter screen (AID 1346824); also: nearly all actives have a fitted effect of over 50% in size; also: potency is read from the fitted curve at half-maximal effect
Method in brief: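 Cytotoxicity counter-screen run in the same wells as the beta-lactamase Smad reporter read: CellTiter-Glo luminescence after 30 min at room temperature. HEK 293T SBE-bla cells had 5 hr compound exposure at 37 C with TGF-beta1 (0.25 ng/mL stock).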

[11] = qHTS assay to identify small molecule agonists of the TGF-beta/Smad signaling pathway - cell viability counter screen (AID 1346829); also: nearly all actives have a fitted effect of over 45% in size; also: potency is read from the fitted curve at half-maximal effect
Method in brief: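 Tox21 qHTS format: SBE-bla HEK 293T cells treated with DMSO-dissolved compounds for 5 hr; CellTiter-Glo luminescence after 30 min at room temperature.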

[12] = qHTS assay to identify small molecule agonists of the TGF-beta/Smad signaling pathway (AID 1346859; active = well fitted activation curve with a large enough effect in the signal ratio in the repeat runs, not every such curve was filed as active; the % refers to the signal ratio; also: series mostly up to about 77 µM)
Method in brief: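 Dual-wavelength fluorescence (460/530 nm emission) quantified beta-lactamase expression under the Smad binding element in HEK 293T cells following 5 hr compound treatment at 37 C.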

[13] = biological target: Androgen receptor (Homo sapiens) (UniProt P10275); test: qHTS assay to identify small molecule agonists of the androgen receptor (AR) signaling pathway in the presence of an antagonist (AID 1259381; calls by dose curve; also: nearly all actives have a fitted effect of over 15% in size)
Sequence of Androgen receptor (Homo sapiens) (P10275 whole entry, looked up): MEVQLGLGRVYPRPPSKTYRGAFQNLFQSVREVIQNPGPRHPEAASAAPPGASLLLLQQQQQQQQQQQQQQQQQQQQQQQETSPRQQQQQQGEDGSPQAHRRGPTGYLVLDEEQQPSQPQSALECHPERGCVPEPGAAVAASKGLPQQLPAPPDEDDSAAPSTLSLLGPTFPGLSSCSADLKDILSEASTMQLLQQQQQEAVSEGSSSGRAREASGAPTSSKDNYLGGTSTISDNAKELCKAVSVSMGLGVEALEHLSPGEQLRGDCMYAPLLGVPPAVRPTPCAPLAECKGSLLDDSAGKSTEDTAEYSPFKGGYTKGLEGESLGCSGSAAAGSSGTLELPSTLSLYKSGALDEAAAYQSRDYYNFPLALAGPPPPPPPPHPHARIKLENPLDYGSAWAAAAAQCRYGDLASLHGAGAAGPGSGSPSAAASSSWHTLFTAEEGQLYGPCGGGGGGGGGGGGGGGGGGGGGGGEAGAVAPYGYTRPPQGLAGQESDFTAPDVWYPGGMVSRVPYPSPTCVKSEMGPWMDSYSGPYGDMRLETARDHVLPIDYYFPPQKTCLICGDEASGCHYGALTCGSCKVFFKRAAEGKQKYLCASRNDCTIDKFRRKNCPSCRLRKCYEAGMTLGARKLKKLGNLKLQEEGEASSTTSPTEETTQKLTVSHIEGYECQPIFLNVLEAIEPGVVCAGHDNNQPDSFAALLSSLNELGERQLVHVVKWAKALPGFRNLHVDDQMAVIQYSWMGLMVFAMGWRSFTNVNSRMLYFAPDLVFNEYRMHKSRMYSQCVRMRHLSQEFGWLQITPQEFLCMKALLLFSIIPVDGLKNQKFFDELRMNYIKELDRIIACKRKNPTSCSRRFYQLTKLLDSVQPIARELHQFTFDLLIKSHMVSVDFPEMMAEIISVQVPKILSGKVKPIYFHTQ
Method in brief: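 Here, 15-concentration compound series were pin-transferred onto MDA-kb2 MMTV-luciferase cells already dosed with nilutamide (3.0uM final). After 16hr at 37C, ONE-Glo was added and luminescence read 30min later at room temperature.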

[14] = biological target: Estrogen receptor (Homo sapiens) (UniProt P03372); test: qHTS assay to identify small molecule agonists of the estrogen receptor alpha (ER-alpha) signaling pathway in the presence of an antagonist (AID 1259383; calls by dose curve; also: top concentration of the series differs between compounds; nearly all actives have a fitted effect of over 15% in size)
Sequence of Estrogen receptor (Homo sapiens) (P03372 whole entry, looked up): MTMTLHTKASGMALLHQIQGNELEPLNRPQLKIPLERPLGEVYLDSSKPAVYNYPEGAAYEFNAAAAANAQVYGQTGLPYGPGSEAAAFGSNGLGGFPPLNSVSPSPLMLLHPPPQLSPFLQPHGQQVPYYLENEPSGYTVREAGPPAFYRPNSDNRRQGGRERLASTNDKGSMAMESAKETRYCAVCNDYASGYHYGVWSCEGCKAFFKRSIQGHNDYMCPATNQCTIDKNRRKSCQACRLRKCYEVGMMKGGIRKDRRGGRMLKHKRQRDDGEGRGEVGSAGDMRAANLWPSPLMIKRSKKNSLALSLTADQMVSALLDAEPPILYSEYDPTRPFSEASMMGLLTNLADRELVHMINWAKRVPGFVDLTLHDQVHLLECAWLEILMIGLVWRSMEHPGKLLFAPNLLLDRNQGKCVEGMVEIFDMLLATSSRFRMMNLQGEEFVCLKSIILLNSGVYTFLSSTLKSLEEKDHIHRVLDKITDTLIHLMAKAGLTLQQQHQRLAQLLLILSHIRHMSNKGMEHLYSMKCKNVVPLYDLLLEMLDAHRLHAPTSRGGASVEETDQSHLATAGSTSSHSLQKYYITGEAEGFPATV
Method in brief: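 In VM7Luc4E2 cells, 4,000 per well, compounds at 15 concentrations were co-incubated 22hr at 37C with 10.0nM final ICI-182,780. Luminescence from the stably transfected 4×ERE-luciferase reporter was recorded 30min after ONE-Glo addition.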

[15] = biological target: Thyrotropin-releasing hormone receptor (Homo sapiens) (UniProt P34981); test: qHTS assay to identify small molecule antagonists of the thyrotropin-releasing hormone receptor (TRHR) signaling pathway (AID 1346877; active = well fitted inhibition curve with a large enough effect in the repeat runs, not every such curve was filed as active; also: series mostly up to about 51 µM)
Sequence of Thyrotropin-releasing hormone receptor (Homo sapiens) (P34981 whole entry, looked up): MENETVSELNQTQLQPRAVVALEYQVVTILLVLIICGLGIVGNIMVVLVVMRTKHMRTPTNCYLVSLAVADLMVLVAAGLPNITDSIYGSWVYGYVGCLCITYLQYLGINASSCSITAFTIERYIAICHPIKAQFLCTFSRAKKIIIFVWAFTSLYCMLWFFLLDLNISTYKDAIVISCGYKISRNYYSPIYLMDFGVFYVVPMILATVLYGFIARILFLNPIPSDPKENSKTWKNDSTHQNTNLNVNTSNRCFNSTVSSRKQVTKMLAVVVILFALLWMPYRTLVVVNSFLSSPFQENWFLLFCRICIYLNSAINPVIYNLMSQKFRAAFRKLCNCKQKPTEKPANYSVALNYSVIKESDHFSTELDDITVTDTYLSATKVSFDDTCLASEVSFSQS
Method in brief: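 In this cell-based calcium flux format, HEK293 cells expressing TRHR received test compound for 5 min before the agonist TRH (1 nM final). Dye loading lasted 2 h at 37 °C.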

[16] = biological target: Thyrotropin-releasing hormone receptor (Homo sapiens) (UniProt P34981); test: qHTS assay to identify small molecule agonists of the thyrotropin-releasing hormone receptor (TRHR) signaling pathway (AID 1346891; calls by dose curve; also: series mostly up to about 58 µM)
Method in brief: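 Kinetic fluorescence (3 min, 1 s intervals) reported intracellular calcium after compound transfer onto TRHR-Hek293 cells pre-loaded with dye for 2 h at 37 °C.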

[17] = qHTS assay to identify small molecule agonists of the estrogen receptor beta (ER-beta) signaling pathway - cell viability counter screen (AID 1259380); also: nearly all actives have a fitted effect of over 30% in size; also: potency is read from the fitted curve at half-maximal effect
Method in brief: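 Viability of ER-beta-UAS-bla HEK293T cells was determined by CellTiter-Glo luminescence following 16 hr treatment with test compounds at 37C.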

[18] = qHTS assay to identify small molecule agonists of the estrogen receptor alpha (ER-alpha) signaling pathway in the presence of an antagonist - cell viability counter screen (AID 1259386);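 also: cells exposed to compounds for 22 h at 37 °C before the viability read; nearly all actives have a fitted effect of over 30% in size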; also: potency is read from the fitted curve at half-maximal effect
Method in brief: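 Fluorescent CellTiter-Fluor viability signal from VM7Luc4E2 cells, with the reagent added during the final hour of a 22hr compound exposure at 37C in the presence of 10.0nM ICI-182,780.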

SMILES	Potency [1]	Potency [2]	Potency [3]	Potency [4]	Potency [5]	Potency [6]	Potency [7]	Potency [8]	Potency [9]	Potency [10]	Potency [11]	outcome [12]	Potency [13]	Potency [14]	Potency [15]	Potency [16]	Potency [17]	Potency [18]
CNC(C)(C)Cc1ccccc1	inactive	inactive	inactive	inactive	inactive	inactive	inactive	inactive	inactive	inactive	inactive	inactive	–	–	–	–	–	–
CC1=C2C[C@H]3[C@@H](CC=C4C[C@@H](O)CC[C@@]43C)[C@@H]2CC[C@]12O[C@@H]1C[C@H](C)CN[C@H]1[C@H]2C	0.266 µM (active)	26.6 µM (active)	inactive	inactive	inactive	–	–	–	–	inactive	–	inactive	inactive	inactive	inactive	inactive	–	–
CC(=O)O.CC(=O)O.CC(=O)O.CC(=O)O.CC(=O)O.CC(=O)O.CC(=O)O.O.O.[Cr].[Cr].[Cr]	inactive	inactive	inactive	–	–	inactive	inactive	inactive	inactive	–	inactive	inactive	–	–	–	–	inactive	inactive
CCO/N=C(\CC)C1=C(O)CC(c2c(C)cc(C)cc2C)CC1=O (centres undefined)	5.45 µM (active)	inactive	inactive	–	–	inactive	–	–	–	inactive	inactive	inactive	inactive	inactive	–	–	–	inactive
C[C@]12Cc3cn[nH]c3C[C@@H]1CC[C@@H]1[C@@H]2CC[C@@]2(C)[C@H]1CC[C@]2(C)O	13.3 µM (active)	inactive	6.68 µM (active)	inactive	inactive	–	0.119 µM (active)	–	18.8 µM (active)	inactive	inactive	inactive	–	–	inactive	inactive	8.41 µM (active)	inactive
CCOP(=O)(Sc1ccccc1)Sc1ccccc1	inactive	inactive	inactive	inactive	inactive	inactive	–	inactive	–	inactive	inactive	inactive	–	inactive	–	–	–	inactive
CCCCC(CC)COC(=O)OOC(C)(C)C (centres undefined)	inactive	inactive	inactive	–	–	–	inactive	inactive	inactive	inactive	inactive	inactive	–	–	inactive	inactive	inactive	–
CNN	inactive	inactive	inactive	–	–	inactive	inactive	inactive	inactive	inactive	inactive	inactive	–	–	–	–	inactive	inactive
CC(O)C(=O)[O][Hg][c]1ccccc1 (centres undefined)	0.0306 µM (active)	6.86 µM (active)	4.33 µM (active)	–	54.5 µM (active)	–	–	–	4.86 µM (active)	9.77 µM (active)	17.4 µM (active)	–	–	inactive	–	–	4.86 µM (active)	12.2 µM (active)
